Compound activity from PubChem.
The sample as a whole holds a higher share of hits than the screen did.
Methyltransferases = Primary Screen for Target Class Profiling of Small Molecule Inhibitors of Methyltransferases | 3.9% of 25,000 active | purified enzyme, MTase-Glo SAH luminescence; active compounds read low | calls only at 40 µM; call rule not given here
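Each enzyme was assayed with SAM and its substrate. SAH formation detected by MTase-Glo luminescence; single-point 40 uM screen[…].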
Starred values were filed as active, the others as inactive; i = inactive; + = active, no number; ! = not confirmed by another sample. % is set by controls: 0 for no effect and ±100 for the full control effect.

SMILES | Methyltransferases
Cc1ccc(S(=O)(=O)/C=C/C#N)cc1 | +!
NC(=O)COc1cccc(CN2CCN(c3ccc(F)cc3F)CC2)c1 | i
Fc1ccc(C(OCCCc2cnc[nH]2)c2ccc(F)cc2)cc1 | +
C[C@H]1O[C@@H](n2cc(F)c(=O)[nH]c2=O)[C@H](O)[C@@H]1O | i
COc1cc(N2CCN(C)CC2)ccc1Nc1nccc(-c2cn(C)c3cnccc23)n1 | i
CC(C)C[C@H](CO)Nc1nc(S[C@@H](C)c2ccccc2)nc2nc(N)sc12 | +
C=CC(C)(CC/C=C(\C)C(=O)OC[C@H]1O[C@@H](OC(C)(C=C)CC/C=C(\C)C(=O)O[C@H]2[C@H](O)[C@@H](O)[C@H](OC(C)(C=C)CC/C=C(\C)C(=O)O)O[C@@H]2CO)[C@H](O)[C@@H](O)[C@@H]1O)O[C@@H]1O[C@H](CO)[C@@H](O)[C@H](O)[C@H]1O (stereo partly drawn) | i
CC(CNC(=O)CCc1nnc2n(Cc3ccccc3)c(=O)c3ccccc3n12)c1ccccc1 (stereo not drawn) | i
Cc1ccc(C(=O)N2C[C@@H](C)[C@](O)(C3CC3)C2)s1 | i
CCOCCCNC(=O)c1ccc2c(=O)nc3c(-c4ccccc4)n[nH]n3c2c1 | i
COCCn1c(C)cnc1CCNS(=O)(=O)c1c(C)noc1C | i
C=CC(C)(C)C12CC3C(=O)NC(Cc4cnc[nH]4)C(=O)N3C1Nc1ccccc12 (stereo not drawn) | i
Cc1ccc(Cn2c(=O)c3ccccc3n3c(-c4ccc(Br)cc4)nnc23)cc1 | i
COc1cc2c(c(OC)c1CC=C(C)C)C[C@H](c1ccc(O)c(CC=C(C)C)c1O)CO2 | i
O=C(NCc1ccccn1)Nc1nnc(-c2ccco2)o1 | i
Cc1ccc(Cn2c(=O)c3ccccc3n3c(=O)n(CC(=O)c4cc(C)ccc4C)nc23)cc1 | i
CC1CCN(CCCNC(=O)CCc2nnc3n(Cc4ccccc4Cl)c(=O)c4ccccc4n23)CC1 | +
COc1ccc(-c2nc3c(C)cccc3cc2CN2CC[C@@H](O)C2)cc1 | i
C=C1CC2[C@]3(C)C(=C(O)C(=O)[C@@]2(C)[C@]2(C(=O)OC)C(=O)C(C)OC(=O)[C@@]12C)C(C)(C)C(=O)CC3O (stereo partly drawn) | i
Clc1ccc(C(Cn2ccnc2)OCc2c(Cl)cccc2Cl)c(Cl)c1 (stereo not drawn) | +
CCOC(=O)c1cc2n(n1)CC(C)(C(=O)NC1CCCCC1)N(Cc1ccccc1)C2=O (stereo not drawn) | i
Cc1cc2c(cc3n2CC(C)(C(=O)NC2CCCCC2)N(C2CCCCC2)C3=O)o1 (stereo not drawn) | i
CC(C)NCC(O)c1ccc(O)c(O)c1 (stereo not drawn) | i
CC1CCN(C(=O)Cn2c(=O)oc3cc(S(=O)(=O)N4CCCCC4C)ccc32)CC1 (stereo not drawn) | i
NCCCNc1ccc(Nc2nccc(Nc3cc(C4CC4)[nH]n3)n2)cc1 | +
SMILES | Methyltransferases
Cc1cc(C)c2nonc2c1S(=O)(=O)N1C[C@@H](N(C)C)[C@H](C(C)C)C1 | i
CCOC(=O)c1cc2n(n1)CC(C)(C(=O)NC1CCC(C)CC1)N(Cc1ccc(CC)cc1)C2=O (stereo not drawn) | i
CCc1nc2c(c(-c3ccc(Cl)cc3)n1)CN(Cc1ccccn1)CC2 | i
COc1ccc(CNC(=O)C[C@@H]2O[C@H](CNCc3cccc(Cl)c3)[C@@H](O)[C@H]2O)cc1 | i
COc1ccccc1-n1nc(Cc2ccccc2)n(CC(=O)NC(C)C2CC2)c1=O (stereo not drawn) | i
O=C(CC1CCOC2(CCN(S(=O)(=O)c3ccccc3)CC2)C1)N1CCOCC1 (stereo not drawn) | i
CN1CC(O)C(O)C(O)C1CO (stereo not drawn) | i
COCCCN1C(=O)c2cc3c(OC)ccc(OC)c3n2CC1(C)C(=O)NC1CCCCC1 (stereo not drawn) | +
Cc1ccc(NC(=O)N2CCN(c3nc(N)nc4sc(-c5cccnc5)nc34)CC2)cc1 | i
Cc1ccc(NC(=O)CSc2nnc3n(CC(C)C)c(=O)c4ccc(Cl)cc4n23)c(C)c1 | i
Cc1ccc(-n2ccnc2-c2cc3n(n2)CCNC3)cc1N1CCCC1=O | i
COc1ccc(/C=C/C(=O)O[C@@H]2[C@@H](OC(C)=O)[C@@H](OC(C)=O)[C@H](O[C@H]3[C@@H]4C=CO[C@@H](O[C@@H]5O[C@H](CO)[C@@H](O)[C@H](O)[C@H]5O)[C@@H]4[C@@]4(CO)O[C@@H]34)O[C@H]2C)cc1 | i
O=C(C1CC2(CCNCC2)CN1)N1CCC(c2nc3ccccc3[nH]2)CC1 (stereo not drawn) | i
COc1cccc(CN2C(=O)c3cc4sccc4n3CC2(C)C(=O)NC2CCC(C)CC2)c1 (stereo not drawn) | i
C[C@@H]1CN(c2ccc(C(=O)N3CCC(N4CCOCC4)CC3)cn2)C[C@H](C)O1 | i
NC(=Nc1ccc(CCNCc2cccc(Cl)c2)cc1)c1cccs1 | +
CC(C)Cn1c(=O)c2ccc(C(=O)NC3CCCC3)cc2n2c(SCC(=O)NC(C)C)nnc12 | i
